Records with an inconclusive call do not appear. Where a call stands in place of a potency, no number is given. Calls of active or inactive are those of the source. The call rests on the fitted dose curve; in most records, active means well fitted inhibition curve with a large enough effect; inconclusive means small, poorly fitted or top-dose-only effect; inactive means flat fitted curve, though single readings scatter.
Test: CHOP2 Reporter Counterscreen Assay for Inhibitors of Ubiquitin-specific Protease USP2a;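 further: activated enterokinase alone at 50 pM in a cell-free format rather than USP2a or CHOP2; nearly all actives have a fitted effect of over 55% in size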
Settings: purified enterokinase, fluorogenic substrate, 485/531 nm; series mostly up to 38.3 µM
Outline: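 Fluorescence (485/531 nm) read 10 min after adding 25nM reporter substrate to 50 pM activated EK preincubated 30 min RT with compound; Tris pH 8.0/CaCl2/CHAPS buffer. Data normalized to buffer-alone inhibition; concentration-response curves fitted.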
Potency means the concentration at half of the fitted maximal effect.

| SMILES | Potency |
| --- | --- |
| FC(F)(F)C1=Nc2cccc3cccc(c23)N1 | inactive |
| CN1CCN(S(=O)(=O)c2ccc(N3CCN(S(=O)(=O)/C=C/c4ccccc4)CC3)nc2)CC1 | inactive |
| O=C(Nc1nnc(SCC(=O)N2CCCC2)s1)C1CC(=O)N(c2ccc(F)cc2)C1 (stereo not given) | 10 µM (active) |
| COC(=O)c1c(N2C(=O)CCC2=O)sc2c1CCCC2 | inactive |
| Cc1ccc(NC(=O)CN2C(=O)N/C(=C/c3ccco3)C2=O)cc1 | 5.01 µM (active) |
| COc1ccc(CNS(=O)(=O)c2ccc(S(=O)(=O)N3CCCCC3)cc2)cc1 | inactive |
| C=CC[C@H](CC(=O)N[C@H](CO)Cc1ccccc1)C(=O)N[C@H](COC(=O)[C@@H](CC=C)CC(=O)OC(C)(C)C)Cc1c[nH]c2ccccc12 | inactive |
| O=C1CS/C(=C/C(=O)c2ccccc2)N1 | inactive |
| CC(C)CCn1c(CN2CCN(C(=O)c3ccco3)CC2)nc2c1c(=O)n(C)c(=O)n2C | inactive |
| COc1ccccc1N1C(=O)CC(N2CCc3ccccc32)C1=O (stereo not given) | inactive |
| C#CCOCCOCCOCCNc1nc(N2CCN(C(=O)CCCCCCCCCCNC(=O)[C@@H](CCC(=O)O)n3cc(CCCCCN)nn3)CC2)nc(N2CCN(C(=O)CCCCCCCCCCNC(=O)[C@H](CCCCN)n3cc(C[C@@H](C)CC)nn3)CC2)n1 | 5.62 µM (active) |
| O=C(Nc1ccccc1)Nc1snnc1C(=O)Nc1cccc(O)c1 | inactive |
| O=C(CCN1C(=O)/C(=C\c2ccco2)SC1=S)Nc1ccc(C(=O)O)c(O)c1 | 10 µM (active) |
| Cc1cc(NS(=O)(=O)c2ccc(Nc3nc(-c4ccc(C)c(C)c4)cs3)cc2)no1 | inactive |
| O=C(NN1C(=O)/C(=C/C=C/c2ccco2)SC1=S)c1ccncc1 | 2.51 µM (active) |
| S=c1[nH]nc(-c2cc(-c3ccco3)[nH]n2)n1-c1cccc2ccccc12 | inactive |
| CC[n+]1c(/C=C/N(C)c2ccccc2)n(-c2ccccc2)c2ccc(-c3nc4ccccc4s3)cc21 | 10 µM (active) |
| CS(=O)(=O)c1nc(-c2ccc(Br)cc2)cc(-c2ccccc2)c1C#N | inactive |
| O=C(O)c1cc(N2N=C(C(F)(F)F)/C(=C/C=C/c3ccco3)C2=O)ccc1Cl | 3.98 µM (active) |
| O=C(NC1CCCCC1)C(c1ccco1)N(Cc1ccco1)C(=O)c1ccco1 (stereo not given) | inactive |

| SMILES | Potency |
| --- | --- |
| CSC1=NCCN1C(=O)Cc1ccc(F)cc1 | inactive |
| O=C(Nc1ccc2nc(-c3ccco3)c(-c3ccco3)nc2c1)N1CCN(c2ccccn2)CC1 | 2.82 µM (active) |
| Cc1ccc(N2CCN(C(=O)CCc3nc4ccccc4[nH]3)CC2)c(C)c1 | inactive |
| COC(=O)c1cc2sc(Cl)cc2n1Cc1nc(-c2ccccc2)oc1C | inactive |
| Cn1ccc(=Nc2ccc(NC(=O)c3ccc(N=c4ccn(C)c5ccc([N+](=O)[O-])cc45)cc3)cc2)cc1 | inactive |
| Nc1c(C(=O)NC2CC2)sc2nc3c(c(-c4ccco4)c12)CC/C3=C/c1ccco1 | 2.24 µM (active) |
| Cc1ccc(NC(=O)c2onc(C)c2Cl)cc1 | inactive |
| COc1cccc(C(=O)NC(C)c2ccc(-c3ccccc3)cc2)c1OC (stereo not given) | inactive |
| COc1ccc(NC(=O)CSc2nc3sc(C)cc3c(=O)n2C)c(OC)c1 | inactive |
| O=C(/C=N/O)NCc1cccnc1 | inactive |
| COc1ccc(NC(=O)CSc2ncccc2C(=O)OC(C)C)cc1OC | inactive |
| O=C(COc1ccccc1)NCCSc1ccccc1 | inactive |
| CC1CC(C)CN(C(=O)CSc2nnc(-c3ccc(Cl)cc3)o2)C1 (stereo not given) | inactive |
| O=C(CSc1nc2ccccc2[nH]1)Nc1ccc2c(c1)OCCO2 | inactive |
| CCOc1ccccc1N(CC(=O)NC(C)(C)C)C(=O)c1ccc(CN2CCOCC2)o1 | inactive |
| Cc1cc(C)cc(NC(=O)CSc2nc3c(c(=O)[nH]2)CN(Cc2ccc(F)cc2)CC3)c1 | inactive |
| CC1=NC(C(F)(F)F)(C(F)(F)F)C2=C(CC(C)(C)CC2=O)N1Cc1ccco1 | inactive |
| O=C(CN1CCC(O)CC1)N1c2ccccc2C=Cc2ccccc21 | inactive |
| O=C(Cc1ccc(S(=O)(=O)N2CCOCC2)s1)Nc1nc2c(s1)CCCC2 | 10 µM (active) |
| Cc1cc(Cl)ccc1NC(=S)NCCCN1CCCC1=O | inactive |

Source: PubChem BioAssay AID493169 (National Center for Advancing Translational Sciences (NCATS), 2011)
